TDP1 cell noCPT – qHTS for Inhibitors of human tyrosyl-DNA phosphodiesterase 1 (TDP1): qHTS in cells in absence of CPT. DT40 Tdp1-/- hTDP1 cells, no CPT, ATP luminescence, 48 h. 420,000 compounds, 15% hits. Potency, µM (highest dose often 46.2 µM), for inactives: at the top dose activity change, negative = growth inhibition, usual class: inhibitors; also: % is scaled to controls: 0 for no effect and ±100 for the full control effect; nearly all actives have a fitted effect of over 55% in size
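Compound effects on proliferation are scored in DT40 Tdp1-/-;hTDP1 cells in the absence of CPT. ATP levels (CellTiter-Glo luminescence) are recorded after a ≥48 hr, 37 °C incubation.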
TGFb inhibitor – TGF-b pathway inhibition; Potency, µM (titrated, usually from 46.1 µM), without a hit: at the top dose activity, negative = inhibition, usual class: inhibitors; 410,000 compounds, 1.2% hits; HepG2 CAGA-GFP TGF-b/SMAD3 reporter, GFP fluorescence, 18 h; TGF-beta stimulated, 500 pg/mL final; also: % is scaled to controls: 0 for no effect and ±100 for the full control effect; nearly all actives have a fitted effect of over 65% in size
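Smad-responsive CAGA-GFP expression was quantified in HEPG2 cells exposed to compounds and 500 pg/mL final TGF-beta for 18 h at 37 degrees C; unstimulated wells defined full inhibition.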
TDP1 cell CPT – growth inhibition of DT40 Tdp1-/-;hTDP1 cells with camptothecin (screen for TDP1 inhibitors); chicken DT40 Tdp1-/-;hTDP1 cells + 20 nM CPT, ATP luminescence, 48 h; AID 686979; 420,000 compounds, 12% hits; Potency, µM (series often up to 46.2 µM), for inactives: at the top dose activity change, negative = growth inhibition, usual class: inhibitors; also: % is scaled to controls: 0 for no effect and ±100 for the full control effect; nearly all actives have a fitted effect of over 55% in size
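Cell growth measured by CellTiter-Glo luminescence after a minimum 48 h, 37 C compound exposure with 20 nM CPT in Tdp1-knockout DT40 cells stably expressing hTDP1, seeded 400/well; qHTS titration format.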
ATXN viability – cell viability loss in ATXN counter-screen; S2 cells (HEK-293 line with an ATXN2-luciferase reporter) viability, CellTiter-Fluor protease fluorescence, 24 h; Potency, µM (doses to about 56.7 µM), hits mostly cytotoxic; 400,000 compounds, 0.49% hits; AID 651635; also: nearly all actives have a fitted effect of over 40% in size
HepG2 tox – HepG2 cytotoxicity, counter-screen for TGF-b inhibitors; HepG2 CAGA-GFP viability, ATP luminescence, 18 h; Potency, µM (highest dose often 46.1 µM), for the others: at the highest dose activity change, negative = cytotoxicity, hits mostly cytotoxic; 410,000 compounds, 0.76% hits
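HepG2 CAGA-GFP cells (1000/well, DMEM with 1% FBS) received compound, then TGF-beta at 500 pg/mL final, and were incubated 18 hours at 37 degrees C. Viability was read by CellTiter-Glo luminescence. Media-only wells were set as complete cell-killing and DMSO as no toxicity.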
ATXN2 expr inh – ATXN2 expression inhibition. HEK-293 ATXN2-luciferase reporter, luminescence, 24 h. Potency, µM (doses to about 57 µM), for inactives: at the highest dose activity change, negative = inhibition, usual class: inhibitors. 360,000 compounds, 0.72% hits; also: % is scaled to controls: 0 for no effect and ±100 for the full control effect; nearly all actives have a fitted effect of over 55% in size
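qHTS (up to 57 uM final) was run with 24 h compound exposure of reporter cells at 37 °C. Each well was multiplexed: SteadyGlo luminescence measured ATXN2-luciferase expression after a fluorogenic Gly-Phe-AFC viability readout (25 uM final).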
* hit, by the source's call; i = inactive; ? = inconclusive; . = no result given; [ ] = remark or other dose. A selection: hits, their analogues and other compounds. The true share with any hit is near 17%. Calls follow the shape of the dose curve; as a rule, active = well fitted curve in the direction sought with a large enough effect; inconclusive = small, poorly fitted or top-dose-only effect, or another doubt; inactive = no such curve, though single readings can be large; an effect the other way counts as inactive or inconclusive. Potency is read from the fitted curve at half-maximal effect.

SMILES | TDP1 cell noCPT | TGFb inhibitor | TDP1 cell CPT | ATXN viability | HepG2 tox | ATXN2 expr inh
CC(=O)c1ccc(-c2cccc(-c3nc4ccccn4c3NC3CCCCC3)c2)cc1 | 14.6µM* | ? | 23.1µM* | 15.8µM* | -25.4% | ?
CC(=O)N1CCCc2cc(S(=O)(=O)N3CCN(c4ccc(F)cc4)CC3)ccc21 | 16.4µM* | ? | 23.1µM* | i | -10.6% | -18.3%
COc1cccc(C(=O)n2nc(-c3cccnc3)nc2NCc2ccc(F)cc2)c1 | ? | -19.1% | -18.4% | i | -22.9% | -14.8%
Cc1c(C(=O)NCc2cccc(Cl)c2)sc(=O)n1Cc1ccc(C(=O)N(C)C)cc1 | ? | -9.6% | 16.4µM* | i | 2.4% | -7.4%
CS(=O)(=O)c1ccc(-c2cnc(N)c(C(=O)Nc3ccccc3)n2)cc1 | . | . | . | . | . | -11.7%
O=C(NCc1ccco1)c1ccc(CNc2c(N3CCCCC3)c(=O)c2=O)cc1 | 0.4% | -4.7% | -0.6% | i | -20.7% | 0.3%
CNC(=O)c1ccc(NC(=O)c2ccccc2OCc2c(C)noc2C)cc1 | -28.2% | 2.1% | ? | i | -28.8% | .
CCOc1ccc(C(=O)Nc2ccc(N3CCN(C)CC3)cc2)cc1Br | 29.1µM* | 0.0% | ? | i | -8.2% | 0.5%
Cc1[nH]c(=O)c(C#N)cc1-c1ccc2nccn2c1 | -1.9% | . | -7.9% | i | . | -7.2%
Cc1ccc(S(=O)(=O)N2CCCC2C(=O)NC2=NCCS2)cc1 (stereo unspecified) | -5.3% | 6.4% | 9.5% | ? | -5.8% | -3.6%
Cc1cccc(Nc2nc(N)nc(-c3oc4ccccc4c3C)n2)c1 | 25.9µM* | -28.5% | ? | ? | -25.6% | 65.4%
CCOC(=O)c1c(NC(=O)CSc2cccc[n+]2[O-])sc(C(=O)Nc2ccccc2)c1C | 18.4µM* | -1.1% | ? | i | -21.6% | 0.0%
COc1ccc(NC(=O)C2CC(=O)N(c3ccccc3Cl)C2)c(OC)c1 (stereo unspecified) | -8.2% | -5.9% | -21.8% | i | -11.7% | -11.0%
COC(=O)CCCN1C(=O)NC(c2ccc(-c3ccccc3)cc2)C(C(=O)OCc2ccccc2)=C1C (stereo unspecified) | ? | -0.2% | ? | i | -18.5% | 0.8%
CCNC(=O)/C(C#N)=C/c1c(N2CCN(c3ccccc3)CC2)nc2c(C)cccn2c1=O | ? | 8.8% | ? | i | -13.0% | -21.8%
COc1cc(C2(C)SCCCS2)cc(OC)c1OC | ? | . | ? | i | . | 2.2%
CC(C)OC(=O)c1ccc2ccc(-c3ccccc3)nc2c1 | 16.4µM* | -12.3% | ? | i | -24.9% | 111.1%
FC(F)C(F)(F)Oc1cccc(Nc2nccn3c(-c4ccc5ccccc5c4)cnc23)c1 | 23.1µM* | 2.3% | ? | i | -9.7% | 2.3%
Cc1nc2ccc(Br)cn2c1C(=O)N/N=C\c1ccc(C(C)C)cc1 | 7.31µM* | 4.1% | 7.31µM* | ? | -6.8% | .
CCCCN(CCCNC(=O)C1CCN(S(=O)(=O)N2CCOCC2)CC1)c1ccccc1 | 13µM* | -8.1% | 13µM* | i | -1.6% | -10.4%
O=C(/C=C/c1ccc(Cl)cc1Cl)Nc1cccc(S(=O)(=O)NC2=NCCC2)c1 | ? | ? | 16.4µM* | ? | -24.5% | .
COc1ccc(-c2nc3c(c(SCC(=O)N4CCCC4)n2)COC(C)(C)C3)cc1 | -18.7% | -2.4% | -28.5% | ? | -41.2% | 5.2%
CS(=O)(=O)c1nc(-c2ccccc2)cc(-c2ccccc2)c1C#N | 2.91µM* | -1.3% | 1.46µM* | . | 1.6% | ?
COc1ccc(C(=O)CC2(O)C(=O)N(Cc3cccc(C(F)(F)F)c3)c3ccccc32)cc1 (stereo unspecified) | . | ? | . | . | -106.3% | ?
Cc1c(Cl)cccc1-n1ncc(C(=O)N2CCN(c3ncccn3)CC2)c1C1CCN(C(=O)OC(C)(C)C)CC1 | ? | -14.6% | ? | i | -20.2% | 13.9%
SMILES | TDP1 cell noCPT | TGFb inhibitor | TDP1 cell CPT | ATXN viability | HepG2 tox | ATXN2 expr inh
Cc1cccc(-c2noc(C3CC(=O)N(c4ccc5c(c4)OCCO5)C3)n2)c1 (stereo unspecified) | 0.8% | ? | -13.6% | i | -25.9% | -9.7%
O=C(/C=C/c1ccccc1Cl)Nc1cccnc1 | -24.4% | 2.2% | -10.2% | i | -9.5% | .
CC(C)C[C@@H](CN1CCC[C@H]1CN1C(=O)C(=O)NC[C@@H]1Cc1ccc(O)cc1)N1C[C@H](Cc2ccc(O)cc2)N(CC2CCCCC2)C(=O)C1=O | -2.4% | . | -0.3% | i | . | 8.5%
COCCNC(=O)c1c(NC(=O)c2cc(=O)c3cc(Cl)ccc3o2)sc2c1CCCC2 | -22.5% | -0.2% | -9.0% | . | 10.4% | .
CCC(C)Sc1ccc([C@@H]2[C@@H]3C(=O)N(CC)C(=O)[C@@H]3[C@]3(C(=O)OC)CCCCN23)cc1 (stereo partly specified) | 20.6µM* | -13.7% | ? | i | -10.4% | 2.2%
Cc1cc(S(=O)(=O)NCc2ccncc2)c(C)cc1Br | 5.8µM* | ? | 8.2µM* | i | -53.7% | -15.4%
COc1cc(CNC(C)(C)CO)cc(Br)c1OCc1ccccc1 | ? | 14.0% | ? | . | 4.8% | -41.9%[11.3 µM]
CCc1ccc(C2CC(=O)Oc3c2c(=O)n(C)c2ccccc32)cc1 (stereo unspecified) | 0.2% | -1.3% | 2.0% | i | 1.8% | 12.2%
CCCCCCNc1c(C(=O)OCC)c(=O)[nH]c2ccccc12 | ? | -23.4% | 16.4µM* | i | -8.5% | -5.1%
O=S(=O)(NCc1ccccc1Cl)c1ccc(N2CCCCS2(=O)=O)cc1 | 20.6µM* | ? | 16.4µM* | . | -7.6% | .
Cc1ccc(-n2ncc3c(Nc4ccc5c(c4)OCCO5)ncnc32)cc1Cl | 23.1µM* | -0.1% | ? | i | -19.6% | 1.6%
Cc1ccc(NC(=O)N2CCCn3c(SCC(=O)c4ccccc4)nnc32)cc1 | -28.0% | -12.2% | -7.1% | i | -10.3% | .
Cc1oc(-c2ccccc2Cl)nc1CSc1nc2c(c(=O)[nH]1)CCCC2 | 18.4µM* | 23.1% | 13µM* | i | 17.9% | .
CCc1nc2cc(C(=O)NC3CCOC(C)(C)C3)cc(NC(=O)c3ccccc3OC)c2n1C (stereo unspecified) | -22.5% | . | 7.0% | i | . | .
CC1CCCCN1CC(O)COCCC12CC3CC(CC(C3)C1)C2 (stereo unspecified) | 18.4µM* | -6.2% | 14.6µM* | i | -34.3% | -16.4%[11.3 µM]

Source: PubChem BioAssay (National Center for Advancing Translational Sciences (NCATS))
